# This excerpt belongs to a sample that is enriched for the strongest signals.
# B1: PpFlo1 (Pichia pastoris) (protein)
# chain: MGSSHHHHHHSSGLVPRGSHMQESGDGDISDSAYACDIDATRYDGFNATIYEFQPGDGRLTRDPVFMSTGYLNRTQLHSITGVTDPGFSIYTPGVPTTTLYGIPNVNWENLLLELKGYFRAEVSGDYGLSLRNIDDSAILFFGKETAFQCCNENSISNEASTDYSLFTIFRQEGDETTNLDSFTYTQYLEAGKYYPVRTFFVNIERHAVFNFTMTLPDGTELTDFHNYIYQFGALDEEQCQA
# What was measured:
# Assay in all cases: glycan array binding signal (z-score within array); higher = stronger binding
# Details in all cases: glycan notation: IUPAC condensed, linker removed
# [1] = target: GlcNAc(a1-4)Gal(b1-4)GlcNAc
# Outline: (§1)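 Negative Z-scores can be read as non-binding. The Z-score is calculated within each array and then averaged across arrays of one protein sequence at different concentrations or buffers and across linkers. Arrays, 3228 in all, were curated from the Consortium for Functional Glycomics database and kept only where the protein sequence was available.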
# [2] = target: GlcNAc(a1-4)Gal(b1-4)GlcNAc(b1-3)Gal(b1-4)GlcNAc(b1-3)Gal(b1-4)GlcNAc
# Outline: as §1
# [3] = target: GlcNAc(b1-2)[GlcNAc(b1-4)]Man(a1-3)[GlcNAc(b1-2)Man(a1-6)]Man(b1-4)GlcNAc(b1-4)GlcNAc
# Outline: as §1
# [4] = target: GlcNAc(b1-2)[GlcNAc(b1-6)]Man(a1-6)[GlcNAc(b1-2)Man(a1-3)]Man(b1-4)GlcNAc(b1-4)GlcNAc
# Outline: as §1
# [5] = target: GlcNAc(b1-2)[GlcNAc(b1-6)]Man(a1-6)[GlcNAc(b1-2)Man(a1-3)]Man(b1-4)GlcNAc(b1-4)[Fuc(a1-6)]GlcNAc
# Outline: as §1
# [6] = target: GlcNAc(b1-3)Gal(b1-4)GlcNAc(b1-3)Gal(b1-4)GlcNAc
# Outline: as §1
# [7] = target: GlcNAc(b1-3)Gal(b1-4)GlcNAc(b1-3)Gal(b1-4)GlcNAc(b1-2)Man(a1-3)[GlcNAc(b1-3)Gal(b1-4)GlcNAc(b1-3)Gal(b1-4)GlcNAc(b1-2)Man(a1-6)]Man(b1-4)GlcNAc(b1-4)GlcNAc
# Outline: as §1
# [8] = target: GlcNAc(b1-3)Gal(b1-4)GlcNAc(b1-3)Gal(b1-4)GlcNAc(b1-3)GalNAc
# Outline: as §1
# [9] = target: GlcNAc(b1-3)Gal(b1-4)GlcNAc(b1-3)[GlcNAc(b1-3)Gal(b1-4)GlcNAc(b1-3)]GalNAc
# Outline: as §1
# GlcNAc(b1-3)Man = target: GlcNAc(b1-3)Man
# Outline: as §1
# [10] = target: GlcNAc(b1-6)Gal(b1-4)GlcNAc
# Outline: as §1
# GlcNAc(b1-6)GalNAc = target: GlcNAc(b1-6)GalNAc
# Outline: as §1
# Kdn(a2-3)Gal(b1-4)Glc = target: Kdn(a2-3)Gal(b1-4)Glc
# Outline: as §1
# [11] = target: Man(a1-2)Man(a1-6)[Man(a1-3)]Man(a1-6)[Man(a1-2)Man(a1-2)Man(a1-3)]Man
# Outline: as §1
# Man(a1-3)[Man(a1-6)]Man = target: Man(a1-3)[Man(a1-6)]Man
# Outline: as §1
# [12] = target: Neu5Ac(a2-3)Gal(b1-3)GalNAc
# Outline: as §1
# [13] = target: Neu5Ac(a2-3)Gal(b1-3)GlcNAc(b1-3)Gal(b1-3)GlcNAc
# Outline: as §1
# [14] = target: Neu5Ac(a2-3)Gal(b1-3)GlcNAc(b1-6)GalNAc
# Outline: as §1
# [15] = target: Neu5Ac(a2-3)Gal(b1-4)GlcNAc(b1-3)Gal
# Outline: as §1
# [16] = target: Neu5Ac(a2-3)Gal(b1-4)GlcNAc(b1-3)Gal(b1-3)GlcNAc
# Outline: as §1
# [17] = target: Neu5Ac(a2-3)Gal(b1-4)GlcNAc(b1-3)Gal(b1-4)GlcNAc(b1-3)[Neu5Ac(a2-3)Gal(b1-4)GlcNAc(b1-3)Gal(b1-4)GlcNAc(b1-6)]GalNAc
# Outline: as §1
# [18] = target: Neu5Ac(a2-6)Gal(b1-4)GlcNAc(b1-2)Man(a1-3)[Neu5Ac(a2-6)Gal(b1-4)GlcNAc(b1-2)Man(a1-6)]Man(b1-4)GlcNAc(b1-4)[Fuc(a1-6)]GlcNAc
# Outline: as §1
# [19] = target: Neu5Ac(a2-6)Gal(b1-4)GlcNAc(b1-2)Man(a1-6)[Man(a1-3)]Man(b1-4)GlcNAc(b1-4)GlcNAc
# Outline: as §1
# [20] = target: Neu5Ac(a2-6)Gal(b1-4)GlcNAc(b1-3)Gal(b1-4)GlcNAc(b1-3)GalNAc
# Outline: as §1
# [21] = target: Neu5Ac(a2-6)Gal(b1-4)GlcNAc(b1-3)Gal(b1-4)[Fuc(a1-3)]GlcNAc(b1-3)Gal(b1-4)[Fuc(a1-3)]GlcNAc
# Outline: as §1
# [22] = target: Neu5Ac(a2-6)Gal(b1-4)GlcNAc(b1-3)[Neu5Ac(a2-6)Gal(b1-4)GlcNAc(b1-6)]GalNAc
# Outline: as §1
# [23] = target: Neu5Ac(a2-6)Gal(b1-4)GlcNAc6S
# Outline: as §1
# Neu5Ac(a2-8)Neu5Ac = target: Neu5Ac(a2-8)Neu5Ac
# Outline: as §1
# [24] = target: Neu5Ac(b2-6)Gal(b1-4)GlcNAc
# Outline: as §1
# [25] = target: Neu5Ac9Ac(a2-6)Gal(b1-4)GlcNAc
# Outline: as §1
# [26] = target: Neu5Gc(a2-6)Gal(b1-4)GlcNAc
# Outline: as §1
binder,measurement,setting,value
B1,glycan array binding signal (z-score),[1],0.008
same,glycan array binding signal (z-score),[2],0.046
same,glycan array binding signal (z-score),[3],-0.171
same,glycan array binding signal (z-score),[4],-0.18
same,glycan array binding signal (z-score),[5],0.03
same,glycan array binding signal (z-score),[6],0.551
same,glycan array binding signal (z-score),[7],0.609
same,glycan array binding signal (z-score),[8],-0.514
same,glycan array binding signal (z-score),[9],-0.39
same,glycan array binding signal (z-score),GlcNAc(b1-3)Man,1.9
same,glycan array binding signal (z-score),[10],-0.375
same,glycan array binding signal (z-score),GlcNAc(b1-6)GalNAc,-0.373
same,glycan array binding signal (z-score),Kdn(a2-3)Gal(b1-4)Glc,-0.2
same,glycan array binding signal (z-score),[11],-0.565
same,glycan array binding signal (z-score),Man(a1-3)[Man(a1-6)]Man,-0.074
same,glycan array binding signal (z-score),[12],-0.261
same,glycan array binding signal (z-score),[13],-0.308
same,glycan array binding signal (z-score),[14],-0.067
same,glycan array binding signal (z-score),[15],-0.31
same,glycan array binding signal (z-score),[16],-0.004
same,glycan array binding signal (z-score),[17],0.078
same,glycan array binding signal (z-score),[18],0.148
same,glycan array binding signal (z-score),[19],-0.445
same,glycan array binding signal (z-score),[20],-0.424
same,glycan array binding signal (z-score),[21],0.701
same,glycan array binding signal (z-score),[22],0.261
same,glycan array binding signal (z-score),[23],2.26
same,glycan array binding signal (z-score),Neu5Ac(a2-8)Neu5Ac,0.146
same,glycan array binding signal (z-score),[24],0.76
same,glycan array binding signal (z-score),[25],-0.44
same,glycan array binding signal (z-score),[26],0

# — the supplement of paper PMC8728848
